# In PubChem BioAssay (NCATS):
# A number with no mark means an inactive call. Results filed as inconclusive are left out. Where a call stands in place of a potency, no number is given. Calls of active or inactive are those of the source. Unless noted, calls come from the whole dose curve; as a rule, active = well fitted curve in the direction sought with a large enough effect; inconclusive = small, poorly fitted or top-dose-only effect, or another doubt; inactive = no such curve, though single readings can be large; an effect the other way counts as inactive or inconclusive.
# Columns and labels:
# [1] = target: Rap guanine nucleotide exchange factor 3 (Homo sapiens) (UniProt O95398); experiment: Confirmatory qHTS for antagonist of cAMP-regulated guanine nucleotide exchange factor 3 (EPAC1) (AID 1645880); settings: EPAC1 Rap1B-BODIPY-GDP exchange, fluorescence; activity, negative = inhibition: at 115 µM (top of the series); note: nearly all actives have a fitted effect of over 55% in size; note: potency is the fitted concentration of half-maximal effect
# Chain of Rap guanine nucleotide exchange factor 3 (Homo sapiens) (O95398 whole entry, looked up): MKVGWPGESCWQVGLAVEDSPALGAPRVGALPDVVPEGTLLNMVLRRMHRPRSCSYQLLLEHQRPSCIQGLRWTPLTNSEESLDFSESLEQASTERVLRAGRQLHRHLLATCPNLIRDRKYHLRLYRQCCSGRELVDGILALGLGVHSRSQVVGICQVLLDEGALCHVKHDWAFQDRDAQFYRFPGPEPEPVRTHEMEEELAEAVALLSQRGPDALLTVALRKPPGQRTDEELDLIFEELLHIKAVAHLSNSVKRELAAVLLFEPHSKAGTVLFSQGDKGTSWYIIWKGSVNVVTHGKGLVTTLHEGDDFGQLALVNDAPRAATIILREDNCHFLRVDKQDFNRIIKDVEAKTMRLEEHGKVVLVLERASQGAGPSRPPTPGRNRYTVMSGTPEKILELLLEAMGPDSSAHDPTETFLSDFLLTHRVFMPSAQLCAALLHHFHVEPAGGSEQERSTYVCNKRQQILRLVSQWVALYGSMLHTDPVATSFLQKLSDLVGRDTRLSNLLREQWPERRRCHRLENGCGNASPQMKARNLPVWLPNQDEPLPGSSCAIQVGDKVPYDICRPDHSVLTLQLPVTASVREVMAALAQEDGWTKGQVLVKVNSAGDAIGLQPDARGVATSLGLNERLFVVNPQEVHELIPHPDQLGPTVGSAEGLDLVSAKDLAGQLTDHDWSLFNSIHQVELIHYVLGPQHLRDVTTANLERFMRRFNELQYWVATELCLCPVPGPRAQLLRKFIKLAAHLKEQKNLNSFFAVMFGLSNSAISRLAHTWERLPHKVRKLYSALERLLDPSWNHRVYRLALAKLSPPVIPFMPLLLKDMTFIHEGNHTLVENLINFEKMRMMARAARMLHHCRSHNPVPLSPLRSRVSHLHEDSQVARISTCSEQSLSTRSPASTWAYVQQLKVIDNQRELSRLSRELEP
# Method in brief: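 Nucleotide exchange uses 100 nM EPAC1, 250 nM RAP1B-BODIPY-GDP and 50 uM GDP, with compounds in a concentration-titration series. After 5 min at room temperature, fluorescence (480 nm ex/540 nm em) is read every 5 min for 30 min. Data are normalized to control ATA and DMSO.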
# [2] = target: Rap guanine nucleotide exchange factor 4 (Homo sapiens) (UniProt Q8WZA2); experiment: Confirmatory qHTS for agonist of cAMP-regulated guanine nucleotide exchange factor 4 (EPAC2) (AID 1645884);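 note: nucleotide exchange releases bodipy-GDP from Rap1 and this lowers its fluorescence; nearly all actives have a fitted effect of over 65% in size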; note: potency is the fitted concentration of half-maximal effect
# Chain of Rap guanine nucleotide exchange factor 4 (Homo sapiens) (Q8WZA2 whole entry, looked up): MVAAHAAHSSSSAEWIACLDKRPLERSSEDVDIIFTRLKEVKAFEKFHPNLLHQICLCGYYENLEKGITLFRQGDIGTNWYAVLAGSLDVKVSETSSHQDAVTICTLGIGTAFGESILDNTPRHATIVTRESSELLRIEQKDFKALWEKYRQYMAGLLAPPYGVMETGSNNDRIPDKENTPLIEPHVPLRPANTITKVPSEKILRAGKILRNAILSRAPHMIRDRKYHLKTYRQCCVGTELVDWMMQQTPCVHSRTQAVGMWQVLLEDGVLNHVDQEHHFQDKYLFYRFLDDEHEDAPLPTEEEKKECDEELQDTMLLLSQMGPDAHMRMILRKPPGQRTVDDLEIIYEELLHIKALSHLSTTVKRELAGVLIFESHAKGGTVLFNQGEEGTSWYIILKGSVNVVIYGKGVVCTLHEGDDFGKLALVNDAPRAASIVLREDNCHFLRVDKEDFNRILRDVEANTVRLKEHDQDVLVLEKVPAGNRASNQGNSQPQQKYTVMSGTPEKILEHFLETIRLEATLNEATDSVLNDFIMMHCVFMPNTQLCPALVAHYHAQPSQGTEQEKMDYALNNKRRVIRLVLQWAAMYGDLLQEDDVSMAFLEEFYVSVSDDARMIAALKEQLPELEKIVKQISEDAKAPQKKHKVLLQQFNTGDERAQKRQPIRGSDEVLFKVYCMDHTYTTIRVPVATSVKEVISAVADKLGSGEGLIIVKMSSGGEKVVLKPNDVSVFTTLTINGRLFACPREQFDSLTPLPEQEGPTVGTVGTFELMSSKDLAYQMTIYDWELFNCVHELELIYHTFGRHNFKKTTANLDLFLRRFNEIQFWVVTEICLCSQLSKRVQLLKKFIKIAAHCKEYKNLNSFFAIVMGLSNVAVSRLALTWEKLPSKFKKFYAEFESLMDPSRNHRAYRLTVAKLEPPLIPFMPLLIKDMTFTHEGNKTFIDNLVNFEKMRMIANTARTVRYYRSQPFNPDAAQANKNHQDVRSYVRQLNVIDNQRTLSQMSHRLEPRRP
# [3] = target: Rap guanine nucleotide exchange factor 3 (Homo sapiens) (UniProt O95398); experiment: Counterscreen qHTS for antagonist of cAMP-regulated guanine nucleotide exchange factor 3 (EPAC1) (AID 1645888);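 note: fluorescence loss as bound BODIPY-GDP is released from Rap1B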
# Method in brief: (§1)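 Rap1B-BODIPY-GDP 250 nM + GDP 50 uM; cpds 7-pt, final 9.74 nM–152 uM (activator mode) or from 7.32 nM upwards (inhibitor mode); RT; FI 480/540 nm at 5 and 30 min, then ± cAMP, reread.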
# [4] = target: Rap guanine nucleotide exchange factor 3 (Homo sapiens) (UniProt O95398); experiment: Counterscreen qHTS for agonist of cAMP-regulated guanine nucleotide exchange factor 3 (EPAC1) (AID 1645889); note: nearly all actives have a fitted effect of over 40% in size; note: potency is the fitted concentration of half-maximal effect
# Method in brief: as §1
# [5] = target: Rap guanine nucleotide exchange factor 4 (Homo sapiens) (UniProt Q8WZA2); experiment: Confirmatory qHTS for antagonist of cAMP-regulated guanine nucleotide exchange factor 4 (EPAC2) (AID 1645885); note: nearly all actives have a fitted effect of over 25% in size; note: potency is the fitted concentration of half-maximal effect
# [6] = target: Tumor susceptibility gene 101 protein (Homo sapiens) (UniProt Q99816); experiment: qHTS Assay for Iinhibitors of HIV-1 Budding by Blocking the Interaction of PTAP/TSG101: Hit Validation (AID 651600); note: nearly all actives have a fitted effect of over 70% in size; note: potency is the fitted concentration of half-maximal effect
# Chain of Tumor susceptibility gene 101 protein (Homo sapiens) (Q99816 whole entry, looked up): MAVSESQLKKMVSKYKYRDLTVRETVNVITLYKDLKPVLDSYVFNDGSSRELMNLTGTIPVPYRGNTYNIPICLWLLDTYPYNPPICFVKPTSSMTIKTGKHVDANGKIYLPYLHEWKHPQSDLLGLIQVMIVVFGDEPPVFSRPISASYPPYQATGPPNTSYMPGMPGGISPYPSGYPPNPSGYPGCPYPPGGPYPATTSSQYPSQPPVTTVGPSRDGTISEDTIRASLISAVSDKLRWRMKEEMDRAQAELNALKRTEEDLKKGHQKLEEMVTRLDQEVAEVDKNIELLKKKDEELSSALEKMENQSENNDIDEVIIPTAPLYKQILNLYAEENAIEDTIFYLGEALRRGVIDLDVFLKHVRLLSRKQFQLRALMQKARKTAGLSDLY
# Method in brief: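 Measuring PTAP–Tsg101 interaction by FP: protein at 10 uM and fluorescent peptide at 50 nM (final), buffer 10 mM HEPES pH 7.5 with 0.15 M NaCl, 3 mM EDTA, 0.1 mM TCEP, 0.01% Tween 20; 20 min incubation, r.t.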
# [7] = target: Lysosomal acid glucosylceramidase (Homo sapiens) (UniProt P04062); experiment: Glucocerebrosidase-p2 (AID 348; in the data active = potency below about 10 µM; note: potency is the fitted concentration of half-maximal effect); settings: purified GBA, blue fluorogenic substrate, 40 min
# Chain of Lysosomal acid glucosylceramidase (Homo sapiens) (P04062 whole entry, looked up): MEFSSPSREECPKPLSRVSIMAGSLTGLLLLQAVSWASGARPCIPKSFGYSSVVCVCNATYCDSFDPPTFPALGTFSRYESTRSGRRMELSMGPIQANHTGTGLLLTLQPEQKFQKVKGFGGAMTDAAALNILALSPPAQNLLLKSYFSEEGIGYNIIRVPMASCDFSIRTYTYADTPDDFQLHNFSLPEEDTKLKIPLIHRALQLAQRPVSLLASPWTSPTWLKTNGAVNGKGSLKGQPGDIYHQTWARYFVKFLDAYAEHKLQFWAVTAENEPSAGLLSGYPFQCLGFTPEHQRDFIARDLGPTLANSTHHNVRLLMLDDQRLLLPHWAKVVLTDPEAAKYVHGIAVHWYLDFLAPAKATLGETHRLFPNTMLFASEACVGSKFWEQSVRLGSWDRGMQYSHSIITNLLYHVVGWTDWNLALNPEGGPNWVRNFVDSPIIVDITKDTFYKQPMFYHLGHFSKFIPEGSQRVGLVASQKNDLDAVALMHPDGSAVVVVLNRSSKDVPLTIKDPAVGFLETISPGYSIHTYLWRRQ
# Method in brief: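 Compounds titrated from 0.6 nM upwards against 0.2 nM enzyme in pH 5.9 citric acid/KH2PO4, taurocholate, tween-20; blue fluorogenic substrate 80 uM, 40 min room temperature, stopped and read Ex 365/Em 440 for AC50.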
# [8] = AP1 Signaling Pathway (AID 357; active = well fitted curve in either direction with a large enough effect, not every such curve was filed as active;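 note: ME-180 reporter cells stimulated with EGF at its EC50 level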); settings: ME-180 AP-1-bla reporter, EGF-induced, beta-lactamase ratio, 5 h; at 7.69 µM (top of the series) unless noted
# Method in brief: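 AP-1-bla ME-180 cells, Opti-MEM + 0.5% dialyzed FBS, plated overnight 37 °C. Cpd titration + EC50 EGF, 5 h 37 °C. CCF4 2.5 h RT; ex 405, em 460/530 ratio → %activity, AC50.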
# [9] = NFAT Signaling Pathway (AID 444; active = well fitted curve in either direction with a large enough effect, not every such curve was filed as active;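 note: carbachol stimulus at about its EC50 of 1 µM final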); settings: Jurkat NFAT-bla M1, carbachol, beta-lactamase ratio, 5 h; at 7.69 µM (top of the series) unless noted
# Method in brief: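 Read-out: CCF4 FRET ratio (460 nm/530 nm) after 1 h RT dye loading, used for %activity and AC50 from titration series. Cells: Jurkat NFAT-β-lactamase/M1 line, treated with compound plus 1 uM carbachol for 5 h, 37 °C.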
# [10] = Stat Signaling Pathway (AID 446; active = well fitted curve in either direction with a large enough effect, not every such curve was filed as active;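 note: ME-180 cervical cancer cells given 40 pM IL-6 alongside compound; SIE-controlled beta-lactamase reporter measured as 460/530 nm FRET emission ratio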)
# Method in brief: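 IL-6/STAT signaling read in ME-180 cells via an SIE beta-lactamase reporter. Stimulus was 40 pM IL-6 (its AC50) for 5 hrs, so both activation and inhibition register.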
# [11] = target: Glucocorticoid receptor (Homo sapiens) (UniProt P04150); experiment: GR-EFC Redistribution (AID 451; calls by dose curve; note: potency is the fitted concentration of half-maximal effect); settings: CHO-K1 GR-EFC translocation, beta-gal luminescence, 2 h
# Chain of Glucocorticoid receptor (Homo sapiens) (P04150 whole entry, looked up, the tested form may be a part): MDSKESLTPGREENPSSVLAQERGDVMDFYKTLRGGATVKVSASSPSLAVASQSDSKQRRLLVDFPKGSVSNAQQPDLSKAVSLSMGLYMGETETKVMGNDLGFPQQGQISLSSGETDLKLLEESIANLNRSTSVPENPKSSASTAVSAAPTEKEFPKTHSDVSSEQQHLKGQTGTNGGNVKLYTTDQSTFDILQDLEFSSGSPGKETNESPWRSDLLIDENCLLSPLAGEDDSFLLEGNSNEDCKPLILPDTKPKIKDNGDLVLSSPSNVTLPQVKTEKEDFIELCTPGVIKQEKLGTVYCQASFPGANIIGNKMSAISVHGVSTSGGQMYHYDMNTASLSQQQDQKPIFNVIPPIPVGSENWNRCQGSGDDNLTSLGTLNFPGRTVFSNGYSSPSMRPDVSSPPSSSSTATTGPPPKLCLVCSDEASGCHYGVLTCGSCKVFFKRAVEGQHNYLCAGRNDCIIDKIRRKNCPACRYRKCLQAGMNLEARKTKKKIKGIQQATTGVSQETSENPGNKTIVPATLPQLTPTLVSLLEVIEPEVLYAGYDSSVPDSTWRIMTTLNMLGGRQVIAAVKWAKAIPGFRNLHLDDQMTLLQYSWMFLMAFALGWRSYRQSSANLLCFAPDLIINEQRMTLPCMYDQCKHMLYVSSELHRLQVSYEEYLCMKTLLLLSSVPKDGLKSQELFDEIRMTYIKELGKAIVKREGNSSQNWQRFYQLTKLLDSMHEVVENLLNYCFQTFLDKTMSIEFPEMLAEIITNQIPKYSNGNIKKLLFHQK
# Method in brief: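 Translocation of GR-ED fusion to nuclear EA restores b-gal, read by luminescence after 1 h room-temperature detection. Engineered CHO-K1 biosensor cells, 1,000/well, exposed 2 h at 37 C to titrations up to 46 uM final.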
# [12] = target: Mitogen-activated protein kinase 10 (Mus musculus) (UniProt Q61831); experiment: JNK3 AlphaScreen Assay (AID 530; active = well fitted curve in either direction with a large enough effect, not every such curve was filed as active;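 note: kinase came from lysate of stimulated human HepG2 cells; signal reports phosphorylation of biotinylated GST-cJun 1-79 at Ser73 with 10 µM ATP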)
# Method in brief: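 Compound titrations were preincubated 15 minutes at room temperature with substrate, antibody and pre-activated JNK3-containing HepG2 lysate. Reactions were started with 10 uM ATP and stopped with EDTA-containing bead buffer for AlphaScreen detection.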
# [13] = target: 3',5'-cyclic-AMP phosphodiesterase 4B (Homo sapiens) (UniProt Q07343); experiment: qHTS Assay for Inhibitors of PDE-IV (AID 607; active = well fitted activation curve with a large enough effect in the main read-out, with a control signal flat, not every such curve was filed as active)
# Chain of 3',5'-cyclic-AMP phosphodiesterase 4B (Homo sapiens) (Q07343 whole entry, looked up): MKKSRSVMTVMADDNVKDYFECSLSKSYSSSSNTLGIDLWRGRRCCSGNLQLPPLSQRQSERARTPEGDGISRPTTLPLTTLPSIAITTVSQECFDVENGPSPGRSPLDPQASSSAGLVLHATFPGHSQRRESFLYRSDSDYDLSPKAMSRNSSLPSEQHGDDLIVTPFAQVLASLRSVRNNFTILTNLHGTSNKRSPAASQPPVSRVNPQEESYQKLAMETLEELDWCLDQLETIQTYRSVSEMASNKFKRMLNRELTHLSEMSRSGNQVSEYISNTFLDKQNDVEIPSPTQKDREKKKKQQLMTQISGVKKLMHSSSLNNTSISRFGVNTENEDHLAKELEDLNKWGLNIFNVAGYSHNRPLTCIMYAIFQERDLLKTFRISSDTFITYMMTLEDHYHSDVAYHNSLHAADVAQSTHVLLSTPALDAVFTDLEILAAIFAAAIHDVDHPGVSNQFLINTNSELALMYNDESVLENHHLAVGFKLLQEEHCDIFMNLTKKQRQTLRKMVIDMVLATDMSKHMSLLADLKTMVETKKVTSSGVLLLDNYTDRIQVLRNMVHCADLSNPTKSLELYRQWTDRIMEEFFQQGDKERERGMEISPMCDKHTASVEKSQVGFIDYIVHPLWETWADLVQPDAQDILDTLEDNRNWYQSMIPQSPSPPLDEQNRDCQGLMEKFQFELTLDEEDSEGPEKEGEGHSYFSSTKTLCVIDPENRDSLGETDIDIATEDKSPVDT
# Method in brief: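 Live HEK293 cells with a modified cyclic nucleotide-gated (CNG) channel report intracellular cAMP via membrane-potential dye fluorescence (ex 535/em 590 nm). Endogenous PDE-IV was targeted. Compounds were tested at up to 22.9 uM final; RO 20-1724 100 uM served as control.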
# [14] = target: Cytochrome P450 3A4 (Homo sapiens) (UniProt P08684); experiment: qHTS Assay for Inhibitors and Substrates of Cytochrome P450 3A4 (AID 884); note: potency is the fitted concentration of half-maximal effect; nearly all actives have a fitted effect of over 50% in size
# Chain of Cytochrome P450 3A4 (Homo sapiens) (P08684 whole entry, looked up): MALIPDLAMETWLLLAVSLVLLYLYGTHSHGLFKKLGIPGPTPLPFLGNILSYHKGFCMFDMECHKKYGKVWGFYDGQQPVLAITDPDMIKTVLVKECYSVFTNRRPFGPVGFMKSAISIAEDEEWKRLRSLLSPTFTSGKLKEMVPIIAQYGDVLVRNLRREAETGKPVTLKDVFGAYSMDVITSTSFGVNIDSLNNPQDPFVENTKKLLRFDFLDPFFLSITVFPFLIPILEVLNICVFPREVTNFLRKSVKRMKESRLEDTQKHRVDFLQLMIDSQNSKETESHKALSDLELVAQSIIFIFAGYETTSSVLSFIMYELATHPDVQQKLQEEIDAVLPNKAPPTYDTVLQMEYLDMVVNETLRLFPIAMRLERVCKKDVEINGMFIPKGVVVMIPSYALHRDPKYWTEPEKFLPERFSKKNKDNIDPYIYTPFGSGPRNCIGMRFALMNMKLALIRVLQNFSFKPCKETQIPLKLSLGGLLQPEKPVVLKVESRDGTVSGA
# Method in brief: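 20 nM human CYP3A4 with 25 uM Luciferin-PPXE (at KM) in 200 mM KPO4, preincubated 10 min with compound; NADPH regeneration started a 60 min RT reaction. Luciferin detected by luminescence, normalized to 57 uM ketoconazole as full inhibition.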
# [15] = target: Cytochrome P450 3A4 (Homo sapiens) (UniProt P08684); experiment: qHTS Assay for Activators of Cytochrome P450 3A4 (AID 885); note: nearly all actives have a fitted effect of over 65% in size
# Method in brief: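 Quantitative HTS format: compounds preincubated with 20nM human CYP3A4 and Luciferin-PPXE substrate at KM, reaction started by NADPH regeneration, stopped after 60 min, luciferase luminescence read 20 min later.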
# [16] = qHTS Assay for Identification of Small Molecule Agonists for Hypoxia Response Element Signaling Pathway (AID 914; active = well fitted activation curve with a large enough effect in the signal ratio, with a control signal flat, not every such curve was filed as active; the % refers to the signal ratio); settings: ME-180 (cervical carcinoma) HRE-bla reporter, beta-lactamase ratio, CoCl2, 17 h; activation: stronger effect = higher value
# Method in brief: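 HRE-bla ME-180 cells, overnight plating in Opti-MEM with 0.5% dialyzed FBS; cpd titration + EC50 CoCl2, 17 h, 37 degrees Celsius; CCF4 2.5 h RT; 460/530 nm ratio; AC50.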
smiles,measurement,setting,value
CC(=O)Nc1ccc(Nc2c3c4c(cccc4n(C)c2=O)C(=O)c2ccccc2-3)cc1,Potency,[1],inactive
same,Potency,[2],100 µM (active)
same,Potency,[3],inactive
COC(=O)C1=NN(c2ccc(C)cc2)C2(S1)SC(C(C)=O)=C(C)N2c1ccccc1 (configuration not stated),Potency,[1],inactive
same,Potency,[2],100 µM (active)
same,Potency,[3],inactive
same,Potency,[4],inactive
O=C1c2ccccc2-c2onc3c(Br)cc(NC4CCCCC4)c1c23,Potency,[1],inactive
same,Potency,[2],inactive
same,Potency,[3],inactive
same,Potency,[4],inactive
O=S1(=O)C=C(Oc2ccc3ccccc3c2)c2ccccc21,Potency,[1],inactive
same,activation,[2],"-2.76% [at 17.1 µM, percent relative to cAMP agonist control]"
same,"activity change, negative = inhibition",[3],21.2% [at 30.8 µM]
CCCN(CCC)c1ccc(/C=C/c2ccnc3ccccc23)cc1,Potency,[1],inactive
same,Potency,[5],inactive
CCSc1nnc(-c2sc3nnc(-c4ccccc4)c(-c4ccccc4)c3c2N)o1,Potency,[6],25.9 µM (active)
same,Potency,[1],inactive
same,Potency,[2],112 µM (active)
same,Potency,[3],inactive
CNc1ccc2c3c(cccc13)C(=O)N(C)C2=O,Potency,[6],2.06 µM (active)
same,Potency,[1],inactive
same,Potency,[2],112 µM (active)
same,Potency,[5],84.9 µM (active)
Cc1ccccc1C(=O)O/N=C(\c1ccccc1)c1ccccn1,Potency,[1],inactive
same,activation,[2],"8.13% [at 17.1 µM, percent relative to cAMP agonist control]"
same,"activity change, negative = inhibition",[3],3.56% [at 30.8 µM]
CSc1ncccc1C(=O)OCc1c(F)cccc1Cl,Potency,[1],inactive
same,Potency,[2],inactive
same,Potency,[3],inactive
CCN(CC)c1ccc2cc(C(=O)NNC(=O)c3ccc(S(=O)(=O)N4CCCCC4)cc3)c(=O)oc2c1,Potency,[1],inactive
same,Potency,[2],112 µM (active)
same,Potency,[3],inactive
same,Potency,[4],inactive
COCCN1C(=O)/C(=C/c2ccc(N3CCCC3)cc2)SC1=S,Potency,[1],inactive
same,Potency,[2],112 µM (active)
same,Potency,[3],inactive
O=C(C1=NN(c2ccccc2)C2C(=O)N(c3ccccc3)C(=O)C12)c1ccccc1 (configuration not stated),Potency,[6],inactive
same,Potency,[1],inactive
same,activation,[2],"11% [at 17.1 µM, percent relative to cAMP agonist control]"
same,Potency,[4],15.8 µM (active)
Cc1cc([N+](=O)[O-])c2[nH]c(C(=O)N/N=C/c3ccccc3C(=O)O)c(-c3ccccc3)c2c1,Potency,[1],67.5 µM (active)
same,Potency,[2],inactive
same,Potency,[4],inactive
Cc1ccc2oc(=O)n(Cc3ccccc3)c2c1,Potency,[1],inactive
same,activation,[2],"5.26% [at 17.1 µM, percent relative to cAMP agonist control]"
same,"activity change, negative = inhibition",[3],1.72% [at 30.8 µM]
CC(=Nc1ccc(C)cc1C)c1sc2ccccc2c1O,Potency,[6],inactive
same,Potency,[1],inactive
same,Potency,[2],100 µM (active)
same,Potency,[3],inactive
Nc1ccc2c3c(cccc13)C(=O)N(c1ccccc1)C2=O,Potency,[6],3.66 µM (active)
same,Potency,[1],inactive
same,Potency,[2],100 µM (active)
same,Potency,[5],inactive
COc1cccc(C(=O)c2sc3nc(-c4ccccc4)cc(C(F)(F)F)c3c2N)c1,Potency,[1],inactive
same,Potency,[2],inactive
same,Potency,[3],inactive
same,Potency,[4],56.2 µM (active)
CCCCNc1ccc2c3c(cccc13)C(=O)N(CCCC)C2=O,Potency,[6],4.11 µM (active)
same,Potency,[1],inactive
same,activation,[2],"-62.3% [at 17.1 µM, percent relative to cAMP agonist control]"
same,"activity change, negative = inhibition",[3],213% [at 30.8 µM]
same,Potency,[4],20 µM (active)
Cc1ccc(NC(=O)CSc2nnc(-c3cc4occc4n3C)n2-c2ccccc2C)c(Cl)c1,Potency,[1],inactive
same,Potency,[2],inactive
same,Potency,[3],inactive
COc1ccc(NC(=O)c2csc3c2CCCCC3)c(OC)c1,Potency,[1],inactive
same,Potency,[2],inactive
same,Potency,[3],inactive
same,Potency,[4],inactive
O=C(C(=Cc1ccc(O)cc1)c1ccccc1)c1ccccc1,Potency,[1],inactive
same,Potency,[2],inactive
same,Potency,[3],inactive
COC(=O)c1cc2oc(C)cc2n1Cc1ccc(C)cc1,Potency,[1],inactive
same,Potency,[2],inactive
same,Potency,[3],inactive
same,Potency,[4],inactive
O=C1N(Cc2ccccc2)c2ccc(Cl)cc2C12OCCO2,Potency,[1],inactive
same,activation,[2],"2.15% [at 17.1 µM, percent relative to cAMP agonist control]"
same,"activity change, negative = inhibition",[3],-8.76% [at 30.8 µM]
same,activation,[4],35.6% [at 30.8 µM]
COc1ccc(Oc2ncc3nc(C)c(=O)n(Cc4cccs4)c3n2)cc1,Potency,[7],> 11.4 µM
same,"activity change, negative = inhibition",[8],4.45%
same,"activity change, negative = inhibition",[9],-5.89%
same,outcome,[10],inactive
same,Potency,[11],> 46 µM
same,Potency,[12],inactive
same,Potency,[13],inactive
same,Potency,[14],3.16 µM (active)
same,outcome,[15],inactive
same,activation,[16],-21.2%
same,Potency,[1],inactive
same,Potency,[2],inactive
Brc1ccccc1Cn1c(-c2cncs2)nc2ccccc21,Potency,[1],inactive
same,Potency,[2],inactive
same,Potency,[3],inactive
CCOC(=O)c1cc(C)sc1NC(=O)CSC1=NCCS1,Potency,[1],inactive
same,Potency,[5],inactive
same,Potency,[3],inactive
COc1ccc(-c2csc3nc(C)nc(N4CCCCC4)c23)cc1OC,Potency,[1],inactive
same,Potency,[5],inactive
same,Potency,[3],inactive
CN(C)c1ccc(/C=C/c2ccnc3c(Cl)cccc23)cc1,Potency,[1],inactive
same,Potency,[5],inactive
COCc1c(C(=O)N2CCc3ccccc32)oc2ccccc12,Potency,[1],inactive
same,Potency,[2],112 µM (active)
same,Potency,[3],inactive
CN(C)c1ccc(-c2cc3ccccc3c(=O)o2)cc1,Potency,[1],inactive
same,Potency,[5],inactive
same,Potency,[3],inactive
Cc1ccc(/C=C/C(=O)c2ccc(N3CCOCC3)cc2)s1,Potency,[1],inactive
same,Potency,[2],100 µM (active)
same,Potency,[3],inactive
N#C/C(=C\c1ccc(Sc2ccc(Cl)cc2)o1)c1nc2ccccc2[nH]1,Potency,[1],inactive
same,Potency,[5],inactive
same,Potency,[3],inactive
